Sampled rows, rich in hits. Any-hit rate of the full collection: about 10%.
GPT2 inhibitor – inhibitors of human GPT2 alanine aminotransferase | Recombinant GPT2, coupled pyruvate oxidase/HRP Amplex Red fluorescence | Potency, µM (series often up to 57.7 µM), for the others: at the highest dose activity change, negative = inhibition, most hits filed as inhibitors | AID 1671188 | Q8TD30 | hit rate 0.25% among 100,000; note: nearly all actives have a fitted effect of over 60% in size
Target sequence (Q8TD30 whole entry, looked up): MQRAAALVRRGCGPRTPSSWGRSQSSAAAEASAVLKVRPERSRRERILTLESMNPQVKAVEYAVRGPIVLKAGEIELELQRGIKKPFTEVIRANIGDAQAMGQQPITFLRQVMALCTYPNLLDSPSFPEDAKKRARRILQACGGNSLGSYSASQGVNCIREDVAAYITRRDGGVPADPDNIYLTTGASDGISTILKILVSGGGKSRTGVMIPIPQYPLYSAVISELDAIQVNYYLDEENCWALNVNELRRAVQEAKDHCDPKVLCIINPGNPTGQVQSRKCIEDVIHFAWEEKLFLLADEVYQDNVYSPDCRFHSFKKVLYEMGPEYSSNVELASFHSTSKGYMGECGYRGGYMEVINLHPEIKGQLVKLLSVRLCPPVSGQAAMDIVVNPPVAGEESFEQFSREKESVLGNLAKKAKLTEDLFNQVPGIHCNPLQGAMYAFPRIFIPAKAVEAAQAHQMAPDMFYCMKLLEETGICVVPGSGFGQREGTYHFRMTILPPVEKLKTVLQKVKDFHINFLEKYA
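Fluorescence of coupled pyruvate oxidase/HRP/Amplex Red system (50uM Amplex, 30 min, dark) reports pyruvate formed by GPT2. Enzyme reaction: 10ng/uL GPT2, 2mM L-alanine, 250uM a-KG, 30 min room temperature, pH 7.5; 50uM AOA control.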
HEK293 tox – cytotoxic compounds in HEK 293 cells; HEK 293 viability, ATP luminescence (CellTiter-Glo), 48-72 h; Potency, µM (series often up to 115 µM), for the others: at the highest dose activity change, negative = cytotoxicity, hits mostly inhibitors; hit rate 6.6% among 94,000; AID 1345083; note: nearly all actives have a fitted effect of over 60% in size
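Cells seeded first (HEK 293, 250 cells/well), then compound added by pintool. Incubation ran 48 or 72 hr at 37 degree Celsius. CellTiter-Glo was added and luminescence imaged after 10 min at room temperature.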
NPR1 antag – blocks ANP-stimulated signaling of human Npr1 receptor. P16066. HEK293 hNpr1 GloSensor cGMP, ANP-stimulated luminescence. Potency, µM (highest dose often 46.3 µM), for the others: at the highest dose activity change, negative = inhibition, hits mostly inhibitors. hit rate 1.6% among 76,000. AID 1347048; calls by dose curve; note: nearly all actives have a fitted effect of over 60% in size
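Compound pre-incubated 30 min at room temperature on GloSensor-loaded HEK293 cells stably carrying hNpr1 and the pGS-40F cGMP biosensor. Stimulation uses hNppA at 0.1 nM final; luminescence is taken at baseline and 20 min post-agonist.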
3T3 cytotox – cytotoxic compounds in NIH 3T3 cells; NIH 3T3 viability, CellTiter-Glo ATP luminescence, 48-72 h; Potency, µM (top dose mostly 96.7 µM), for inactives: at the highest dose activity change, negative = cytotoxicity, usual class: inhibitors; hit rate 4.3% among 94,000; AID 1345082; note: nearly all actives have a fitted effect of over 55% in size
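NIH 3T3 cells at 400 cells/well received 23 nL of compound by pintool and were incubated 48 or 72 h at 37 °C. Viability was read as ATP-coupled CellTiter-Glo luminescence.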
FLuc inh – blocks purified firefly luciferase enzyme activity; AID 1347043; purified P. pyralis luciferase, luminescence, biochemical; P08659; hit rate 2.5% among 76,000; Potency, µM (highest dose often 115 µM), hits mostly inhibitors; note: nearly all actives have a fitted effect of over 65% in size
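Cell-free enzyme assay, 10nM P. pyralis luciferase, luciferin and ATP each at 10uM. Inhibition profiled over a 6-point titration, read as luminescence.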
* marks the source's active call; other numbers are inactive results; i = inactive; ? = inconclusive; · = no result shown; [ ] = remark or other dose. Unless noted, calls come from the whole dose curve; as a rule, active = well fitted curve in the direction sought with a large enough effect; inconclusive = small, poorly fitted or top-dose-only effect, or another doubt; inactive = no such curve, though single readings can be large; an effect the other way counts as inactive or inconclusive. % is set by controls: 0 for no effect and ±100 for the full control effect; potency is the fitted concentration of half-maximal effect.

SMILES	GPT2 inhibitor	HEK293 tox	NPR1 antag	3T3 cytotox	FLuc inh
CC(=O)N1CCC(N2CC[C@@H](CO)N(C)c3nc(C)ccc3C2)CC1	-3%[88.5 µM]	79µM*	5%[70.6 µM]	45µM*	i
COC(=O)CNC(=O)c1nc2sccn2c1-c1ccc(OC)cc1	-6%[88.5 µM]	-10%[172 µM]	·	-13%[138 µM]	·
Cc1ccc(C)c(C(=O)N2CCN(C(=O)c3nnn4c3COC(c3ccc(Cl)cc3)C4)CC2)c1 (stereo not given)	i	45µM*	?	?	i
O=C(CCn1ccn2nc3c(c2c1=O)CCCC3)N1CCN(c2ccc(F)cc2)CC1	i	?	-15%	?	i
COC1CCCN(c2cc(-c3ccc(Cl)cc3)nc3c(C)noc23)C1 (stereo not given)	-12%[88.5 µM]	56µM*	1%[70.6 µM]	?	i
O=C(NCc1ccc(F)c(F)c1)c1ccc2nnc(-c3ccc(F)cc3)n2c1	i	?	·	?	·
O=C1CCC2(CCCN(c3nc4ccccc4s3)C2)CN1Cc1cccnc1 (stereo not given)	?	4%	6%	2%	i
COc1ccc(Nc2ccnc(N3CCC(C(=O)N4CCN(Cc5ccccc5)CC4)CC3)n2)cc1	i	32µM*	·	?	·
COc1ccc(CNC(=O)C2CCCN2Cc2ccc(-c3cccc(OC)c3)cc2)cc1 (stereo not given)	i	32µM*	·	40µM*	·
Cn1cc(CN2CCCC(COc3ccccc3C(=O)NC3CC3)C2)c2ccccc21 (stereo not given)	4%	?	-2%	-26%	i
COc1ccc(C(=O)NC2CCN(C(=O)c3cc4c(=O)[nH]c(C)cn4n3)CC2)cc1	i	-26%	-3%	-8%	i
NC(=O)c1cccnc1OC1CCN(CCc2ccccc2)CC1	i	-1%	-13%	-6%	i
COc1ccc(-c2ccc(C(=O)NCc3ccccc3F)cc2)nn1	·	112µM*	·	?	·
Cc1cc(C(=O)NC2CCN(c3ccnc4ccnn34)CC2)ccc1Cl	i	?	·	?	·
O=C(Nc1cccc(F)c1)N1CCc2c(c3ccccc3n2CC2CC2)C1	?	45µM*	-16%	25µM*	i
O=C(NCc1ccccc1)C1(Oc2ccc(Cl)cc2)CCNCC1	3%	?	-13%	?	i
COc1ccc(Nc2ccnc(N3CCC(C(=O)N4CCCCC4)CC3)n2)cc1	2%	?	·	?	·
CC(=O)Nc1ccc(-c2ccc(=O)n3c2[C@@H]2C[C@@H](CN(C(=O)COc4ccccc4)C2)C3)cc1	-21%	40µM*	5%	-4%	i
CN(C)c1ccc2ncc(Nc3ccc(Cl)cn3)n2n1	?	?	-17%[70.6 µM]	112µM*	i
COc1ccc(CN2Cc3[nH]nc(-c4ccc(N5CCN(C)CC5)cc4)c3CC2=O)cc1	-16%[88.5 µM]	45µM*	-3%[70.6 µM]	79µM*	i
O=C(Nc1ccccc1)c1nc2c(o1)CCN(Cc1ccc(F)c(Cl)c1)CC2	-2%[88.5 µM]	?	4µM*	?	8.9µM*
CS(=O)(=O)Nc1ccc(C2(C(=O)NCc3ccccc3Cl)CCCCC2)cc1	i	?	-18%	35µM*	i
Cc1ccc(CN2CCN(C(=O)CCC3CCN(C(=O)c4ccccc4)CC3)CC2)cc1	i	?	?	-24%	i
O=C([C@@H]1C[C@H](F)CN1S(=O)(=O)c1cc(F)ccc1F)N1CCCCC1	i	-10%	2%	-16%	i
O=c1n(-c2ccc(Cl)cc2)nc2n1CCN(Cc1ccsc1)C2	i	?	·	?	·
Cc1ccc(C)c(NC(=O)Cn2c(N3CCC(C)CC3)nc(C)cc2=O)c1	i	28µM*	-17%	?	i
Cc1ccsc1C(=O)Nc1ccc2c(N3CCCCC3)ncnc2c1	-10%	?	-6%	35µM*	?
CC(=O)Nc1ccc(CN2CCc3nc(C(C)C)nc(-c4ccc(Cl)cc4)c3CC2)cc1	-1%	?	·	-27%	·
COc1ccc(-c2noc([C@@H]3CCCN3C3CCCCC3)n2)cn1	i	?	-3%[70.6 µM]	?	i
